SNCA viab count: counter-screen for SNCA expression inhibitors: cell viability; HEK-293-SNCA-luc viability, GF-AFC fluorescence, 24 h; 150,000 tested, 0.12% active; Potency, µM (highest dose often 57.1 µM), inactives show at the highest dose activity change, negative = cytotoxicity, hits mostly cytotoxic;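 also: potency is read from the fitted curve at half-maximal effect; 0% = DMSO-treated cells and -100% = medium-only wells without cells; nearly all actives have a fitted effect of over 30% in size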
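Cytotoxicity counterscreen: after 24 h compound treatment of genome-edited SNCA-luciferase HEK-293 cells, live-cell protease substrate GF-AFC read by fluorescence after 30 min; activity scaled between DMSO (0%) and medium-only (-100%), curves Hill-fitted.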
IP6K1 inh: blocks human inositol hexakisphosphate kinase 1. IP6K1 kinase, ADP-Glo luminescence, 2 h; stronger effect = lower value. activity change, % (series mostly up to about 58 µM). 140,000 tested, 0.81% active; in the data active = activity change below about -25%; also: % is scaled to controls: 0 for no effect and ±100 for the full control effect
Target sequence (Q92551 whole entry, looked up): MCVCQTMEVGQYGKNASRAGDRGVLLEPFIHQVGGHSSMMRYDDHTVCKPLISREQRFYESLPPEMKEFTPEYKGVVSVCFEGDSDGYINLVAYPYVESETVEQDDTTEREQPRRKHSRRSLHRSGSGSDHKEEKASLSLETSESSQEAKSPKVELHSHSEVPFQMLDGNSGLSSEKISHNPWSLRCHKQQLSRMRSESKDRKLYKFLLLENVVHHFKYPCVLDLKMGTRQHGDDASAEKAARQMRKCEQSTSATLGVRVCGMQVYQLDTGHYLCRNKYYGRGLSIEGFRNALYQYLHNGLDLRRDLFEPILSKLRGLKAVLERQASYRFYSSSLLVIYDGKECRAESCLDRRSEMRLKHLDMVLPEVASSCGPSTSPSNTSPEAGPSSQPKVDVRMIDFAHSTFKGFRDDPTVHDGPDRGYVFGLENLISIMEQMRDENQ
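ADP-Glo luminescence measures ADP made by human IP6K1 during a 2 h RT reaction with ATP/IP6 (mix at 1.3 mM/130 uM); top library doses 57.5 and 19.1 uM final.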
KDM5B inhibitor: KDM5B demethylase inhibition | Q9UGL1 | KDM5B demethylase, FDH-coupled NADH fluorescence (FDH is formaldehyde dehydrogenase) | Potency, µM (highest dose often 57.7 µM), usual class: inhibitors | 220,000 tested, 2.6% active | AID 1347165; also: potency is read from the fitted curve at half-maximal effect; 0% is about no effect; nearly all actives have a fitted effect of over 70% in size
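Inhibition is measured as reduced NADH fluorescence generation from FDH coupling to formaldehyde release. Truncated KDM5BΔAP at 200 nM final acts on H3K4me3 peptide (12.5 µM in substrate mix) in pH 7.5 HEPES buffer with Tween-20, 30 min, room temperature.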
SNCA expr inh: inhibitors of alpha-synuclein (SNCA) gene expression; Potency, µM (doses to about 57.2 µM), for the others: at the highest dose activity change, negative = inhibition, hits mostly inhibitors; HEK-293 SNCA-luciferase knock-in, luminescence, 24 h; AID 1671194; 140,000 tested, 0.17% active;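 also: potency is read from the fitted curve at half-maximal effect; plate controls were DMSO cells for no effect and cell-free wells for full effect; nearly all actives have a fitted effect of over 45% in size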
* = called active by the depositor; i = inactive; ? = inconclusive; . = not tested or not shown; ! = not active in a repeat; [ ] = another dose, or the depositor's remark. Shown are actives, neighbours in structure and some others; about 3% of the full set was active somewhere. Unless noted, calls follow the shape of the dose curve; as a rule, active = well fitted curve in the direction sought with a large enough effect; inconclusive = small, poorly fitted or top-dose-only effect, or another doubt; inactive = no such curve, though single readings can be large; an effect the other way counts as inactive or inconclusive.

SMILES | SNCA viab count | IP6K1 inh | KDM5B inhibitor | SNCA expr inh
CCc1oc2ccccc2c1/C=N/O | . | . | i | .
O=C(NC1CCCN(c2ccc3nnc(C4CC4)n3n2)C1)c1cccc(Cl)c1 (stereo not given) | . | 1 | . | .
Cc1nn(-c2ccccc2)c2c1C(C)N(C1CCCN(C(=O)C3CCCC3)C1)C2=O (stereo not given) | . | 22 | . | .
Cc1ccc2[nH]c(=O)c(CCC(=O)N3CCN(CC(C)C)CC3)cc2c1 | 13% | 29 | 22µM* | 13%
CCCN(CCC)Cc1ccc(C(=O)NCc2c(C)noc2C)cc1 | 26% | 10 | 28µM* | 8%
Cn1c2c(c3ccccc31)CC=C1C[C@@H](O)CC[C@@]12C | . | -12 | . | .
COc1cccc(COC(=O)c2nn(Cc3ccccc3)c(=O)c3ccccc23)c1 | . | . | i | .
CCCNC(=O)Cc1csc2nc(C)c(-c3cc(C)n(-c4ccc(C(C)C)cc4)n3)c(=O)n12 | 7% | 6 | 28µM* | -15%
COc1cc(CNc2nccc3c(=O)cc(N4CCOCC4)oc23)cc(OC)c1 | ? | -10 | 28µM* | -20%[87.6 µM]
COCCOc1ncccc1-c1noc([C@@H]2CCCN2C2CCN(C)CC2)n1 | -3%[87.6 µM] | -9 | i | -5%[87.6 µM]
Cc1ccn2c(=O)cc(CN3CC[C@@H]4[C@@H](CCC(=O)N4CCC(C)C)C3)nc2c1 | -1% | 6 | 28µM* | -17%
O=C(NCCc1ccccc1)c1nc2sccn2c1-c1ccc(C(F)(F)F)cc1 | -26% | 13 | . | ?
COc1cccc(Nc2ncc(-c3cccnc3)c3c2OCC3)c1 | -4%[87.6 µM] | -12 | 32µM* | 172%[87.6 µM]
CC(=O)Nc1cccc(-c2ncc3c(n2)OCCN(Cc2ccc(F)cc2F)C3=O)c1 | -1%[87.6 µM] | 13 | 32µM* | -3%[87.6 µM]
O=C(Nc1ccc(Cl)nc1)c1cc2cccnn2n1 | -3%[87.6 µM] | 8 | 35µM* | 73%[87.6 µM]
CC(C)C(=O)N1CCCCCCNC(=O)[C@@H]2C[C@@H](C(=O)N3CCN(c4ccccn4)CC3)C[C@@H]21 | -2% | 2 | 25µM* | -13%
O=C(NCc1csc(-c2cnccn2)n1)C1CNCCO1 (stereo not given) | 6% | -4 | ? | -8%
Cc1noc(-c2cccc(F)c2)c1C(=O)NCCc1cccc(Cl)c1 | 13% | -3 | i | -20%
O=C(NCCCc1ccccc1)c1ccc2nc(-c3cccnc3Cl)oc2c1 | -4%[87.6 µM] | 2 | . | 48%[87.6 µM]
c1cncc(COc2cc3c(cn2)NCCN(CC2CCCCC2)C3)c1 | 1%[87.6 µM] | -15 | 25µM* | 17%[87.6 µM]
CC(C)(C)Nc1nc2cc(Cl)c(Cl)cc2nc1S(C)(=O)=O | 15µM* | -22 | . | .
COc1ccccc1C(=O)NC1CCN(Cc2cccc(-c3ccc(SC)cc3)c2)CC1 | . | -9 | . | .
O=C(C1CCCCC1)N1Cc2[nH]cnc2C[C@H]1c1nc(-c2ccc3ccccc3c2)no1 | ? | 2 | 32µM* | ?
Nc1nc(F)nc2c1ncn2[C@@H]1O[C@H](CO)[C@@H](O)[C@@H]1O | ? | 10 | . | 8.6µM*!
CC(=O)Nc1cc(C(=O)N(C)Cc2ccco2)c2ccc(C)nc2c1 | 2% | 11 | ? | 16%
SMILES | SNCA viab count | IP6K1 inh | KDM5B inhibitor | SNCA expr inh
Cn1cc2c3c(cccc31)CN(C(=O)CC(C)(C)C)CC2 | 17% | -3 | 32µM* | 10%
COc1ccc(-c2noc([C@@H](C)NC(=O)c3nc4ccccc4[nH]3)c2C(=O)O)cc1 | 2% | 1 | 28µM* | -12%
O=C(O)[C@@H]1CN(Cc2ccccc2)C[C@@H]1C(=O)N1CCN(c2ccccn2)CC1 | -16% | 4 | 22µM* | 7%
COC[C@@H]1CN(c2cnccn2)C[C@H]1C(=O)NCCc1cccnc1 | 4% | 8 | 25µM* | ?
NC(=O)C1CN(CC(=O)Nc2cc(Cl)ccc2Cl)c2ccccc2O1 (stereo not given) | . | . | i | .
Cc1ccc(-c2cc3c(=O)n(CCNC(=O)c4ccc(N(C)C)cc4)ccn3n2)c(C)c1 | 0% | 0 | 28µM* | 95%

Compound activity as filed in PubChem.
